Records with an inconclusive call do not appear. Some compounds were tested as several samples or in several runs, with calls that do not always agree. Active and inactive are the calls of the source. Unless noted, calls come from the whole dose curve; as a rule, active = well fitted curve in the direction sought with a large enough effect in the repeat runs; inconclusive = weak or mixed curves; inactive = no such curve, though single readings can be large; an effect the other way counts as inactive or inconclusive.
Key:
[1] = qHTS assay for small molecule agonists of the p53 signaling pathway (AID 651631; calls by dose curve; note: nearly all actives have a fitted effect of over 15% in size)
How it was run: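 HCT-116 cells carrying a beta-lactamase reporter under p53 response elements were dosed with compound for 16 h at 37 °C. LiveBLAzer B/G FRET substrate was then added for 2 h at room temperature, and fluorescence intensity was read to detect pathway agonism.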

[2] = qHTS assay for small molecules that induce genotoxicity in human embryonic kidney cells expressing luciferase-tagged ATAD5 (AID 651632); note: nearly all actives have a fitted effect of over 15% in size
How it was run: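 Luminescence read-out: after 16 hr compound exposure at 37C, ATAD5-luciferase HEK293T cells received Amplite, 30 min RT, then CCD imaging. A rise in signal marks genotoxic stress.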

[3] = qHTS assay for small molecule agonists of the p53 signaling pathway - cell viability (AID 651633; calls by dose curve;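 note: p53RE-bla HCT reporter cells with a stable beta-lactamase p53 reporter; series mostly up to about 83 µM; nearly all actives have a fitted effect of over 30% in size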)
How it was run: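 p53RE-bla cells, seeded at 4,000 per well and rested 5 h at 37 C/5% CO2, received compounds in DMSO for 16 h at 37 C. CellTiter-Glo was then added, and luminescence was read after 30 min at room temperature to gauge cytotoxicity.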

[4] = qHTS assay for small molecules that induce genotoxicity in human embryonic kidney cells expressing luciferase-tagged ATAD5 - cell viability (AID 651634; calls by dose curve; note: nearly all actives have a fitted effect of over 25% in size)
How it was run: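 HEK293T ATAD5-luc cells, 2,000/well; compound 15.5 hr, 37C/5% CO2; CellTiter-Fluor 30 min, 37C; fluorescence read.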

[5] = qHTS assay for small molecule disruptors of the mitochondrial membrane potential - cell viability (AID 720634; calls by dose curve;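 note: human HepG2 liver cancer cells; series mostly up to about 83 µM; nearly all actives have a fitted effect of over 20% in size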)
How it was run: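 Luminescence from CellTiter-Glo (ATP content) gave viability in HepG2 cells, read in the same wells as the MMP dye assay after 1 hr compound exposure at 37 C.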

[6] = qHTS assay for small molecule disruptors of the mitochondrial membrane potential (AID 720635); note: potency is the fitted concentration of half-maximal effect
How it was run: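 HepG2 cells (2,000/well) attached overnight at 37C, then took compound for 1 hr at 37C, 5% CO2. Mito-MPS dye was added for 30 min; fluorescence was read at 490/535 nm (monomers) and 540/590 nm (aggregates).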

[7] = qHTS assay to test for compound auto fluorescence at 590 nm (red) in HepG2 cells (AID 720674)
How it was run: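 Compound auto-fluorescence is scored relative to Rose Bengal sodium, measured at 540/590 nm in live HepG2 cultures after 1 hr compound contact (37 C, 5% CO2).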

[8] = qHTS assay to test for compound auto fluorescence at 535 nm (green) in HepG2 cells (AID 720675)
[9] = qHTS assay to test for compound auto fluorescence at 460 nm (blue) in HEK293 cells (AID 720678)
How it was run: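 HEK293 cells (2,000/well, medium with 10% dialyzed FBS) attached 4-5 hr, then exposed to compound overnight at 37C, 5% CO2. Blue fluorescence read at 405/460 nm, with triamterene as reference fluorophore.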

[10] = qHTS assay to test for compound auto fluorescence at 590 nm (red) in HEK293 cells (AID 720679)
How it was run: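 HEK293 cells (2,000/well, 10% dialyzed FBS) attached 4-5 hr, then dosed with compound or DMSO and incubated overnight at 37C, 5% CO2. Red fluorescence read at 540/590 nm, Rose Bengal sodium as reference fluorophore.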

[11] = qHTS assay to test for compound auto fluorescence at 535 nm (green) in HEK293 cells (AID 720680)
[12] = qHTS assay to test for compound auto fluorescence at 460 nm (blue) in HEK293 cell free culture (AID 720681)
How it was run: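 Test compounds were pinned into cell-free culture medium (DMEM with 10% FBS) and fluorescence was read directly at Ex/Em 405/460 nm. Signals were expressed as fluorescence equivalents of triamterene, with DMSO vehicle as control.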

[13] = qHTS assay to test for compound auto fluorescence at 590 nm (red) in HepG2 cell free culture (AID 720684)
How it was run: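 Ex 540 / Em 590 nm read of compound in cell-free MEM (10% FBS). Rose Bengal sodium reference.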

[14] = qHTS assay to test for compound auto fluorescence at 460 nm (blue) in HepG2 cell free culture (AID 720685)
How it was run: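 Cell-free plates of MEM plus 10% FBS received 23 nL compound or DMSO vehicle; blue-channel (405/460 nm) intensity scored against triamterene as reference fluorophore.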

[15] = qHTS assay to test for compound auto fluorescence at 460 nm (blue) in HepG2 cells (AID 720687)
How it was run: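 Cells (2,000/well in MEM with 10% FBS) attached overnight at 37 C, then were exposed to compound or DMSO for 1 hr at 37 C, 5% CO2. Fluorescence read at Ex/Em 405/460 nm, expressed as triamterene-equivalent signal.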

[16] = qHTS assay to test for compound auto fluorescence at 535 nm (green) in HEK293 cell free culture (AID 720682)
How it was run: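 Green-label autofluorescence (485 nm excitation, 535 nm emission) measured on compound added to cell-free culture medium (DMEM, 10% FBS). Output is expressed relative to fluorescein.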

[17] = qHTS assay to test for compound auto fluorescence at 590 nm (red) in HEK293 cell free culture (AID 720683)
How it was run: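 Tox21 10K library compounds were pinned into cell-free DMEM with 10% FBS and fluorescence was read at excitation 540 nm. Activity is expressed as Rose Bengal sodium equivalency.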

[18] = biological target: Glucocorticoid receptor (Homo sapiens) (UniProt P04150); assay: qHTS assay to identify small molecule agonists of the glucocorticoid receptor (GR) signaling pathway (AID 720691; active = well fitted activation curve with a large enough effect in the signal ratio in the repeat runs, not every such curve was filed as active; the % refers to the signal ratio)
Chain of Glucocorticoid receptor (Homo sapiens) (P04150 whole entry, looked up): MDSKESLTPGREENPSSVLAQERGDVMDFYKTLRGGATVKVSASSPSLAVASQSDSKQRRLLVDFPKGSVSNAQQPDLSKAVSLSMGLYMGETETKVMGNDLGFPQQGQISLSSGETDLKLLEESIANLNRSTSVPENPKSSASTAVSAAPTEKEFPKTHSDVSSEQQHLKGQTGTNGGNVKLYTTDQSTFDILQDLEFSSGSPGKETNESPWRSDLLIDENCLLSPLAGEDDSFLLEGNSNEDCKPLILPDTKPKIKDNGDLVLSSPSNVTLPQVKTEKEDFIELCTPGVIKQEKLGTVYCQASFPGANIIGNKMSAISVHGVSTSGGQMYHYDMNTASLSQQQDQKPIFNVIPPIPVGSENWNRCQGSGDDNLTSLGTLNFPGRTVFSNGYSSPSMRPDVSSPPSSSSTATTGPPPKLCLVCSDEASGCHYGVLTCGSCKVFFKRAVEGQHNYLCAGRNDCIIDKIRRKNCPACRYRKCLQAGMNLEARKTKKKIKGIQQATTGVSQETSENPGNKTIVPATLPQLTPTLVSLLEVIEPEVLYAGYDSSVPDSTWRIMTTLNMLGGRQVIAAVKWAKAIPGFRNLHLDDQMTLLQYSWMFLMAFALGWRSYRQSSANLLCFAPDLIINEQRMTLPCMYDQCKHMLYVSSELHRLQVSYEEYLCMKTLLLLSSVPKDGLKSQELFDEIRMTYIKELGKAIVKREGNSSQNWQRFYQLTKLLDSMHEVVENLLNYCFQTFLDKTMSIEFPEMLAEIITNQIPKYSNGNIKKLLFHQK
How it was run: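 HeLa GR-bla reporter line; cells pre-incubated 4 h, compound in DMSO 18 h at 37 C; LiveBLAzer B/G FRET substrate 2 h RT; fluorescence intensity read-out.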

[19] = biological target: Glucocorticoid receptor (Homo sapiens) (UniProt P04150); assay: qHTS assay to identify small molecule antagonists of the glucocorticoid receptor (GR) signaling pathway (AID 720692; active = well fitted inhibition curve with a large enough effect in the signal ratio in the repeat runs, not every such curve was filed as active; the % refers to the signal ratio)
How it was run: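 Read-out: beta-lactamase FRET substrate fluorescence, 2 h at room temperature, in HeLa cells stably carrying a GRE-driven bla reporter. Compounds were co-incubated with 5 nM dexamethasone agonist (final) for 18 h at 37 C.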

[20] = qHTS assay to test for compound auto fluorescence at 535 nm (green) in HepG2 cell free culture (AID 720686)

Measured: Potency

NCCN1CCNCC1
not listed: [16] | [17] | [18] | [19] | [20]
inactive: all other assays above

c1ccc2c(c1)Cc1ccccc1-2
not listed: [12] | [20]
inactive: all other assays above

COCCOC(=O)c1ccccc1C(=O)OCCOC
not listed: [12] | [15]
inactive: all other assays above

CC1(C)NC(=O)NC1=O
not listed: [17]
inactive: all other assays above

CCCCCCO
not listed: [16] | [17]
inactive: all other assays above

CNC(=S)N(C)C
not listed: [12]
inactive: all other assays above

CCNc1ccccc1
24.8 µM (active) and inactive: [6]
not listed: [14] | [18] | [19] | [20]
inactive: all other assays above

COc1ccccc1OCC(O)CO (stereo not drawn)
not listed: [12] | [17] | [18] | [19] | [20]
inactive: all other assays above
